Drawing on paper PMC7862700, “An all-to-all approach to the identification of sequence-specific readers for epigenetic DNA modifications on cytosine”, this text covers binding signal for one sequence.

Holding throughout (assay): DAPPL (digital affinity profiling via proximity ligation, sequencing); 10 mM Tris-HCl pH 7.5, 50 mM NaCl, 1 mM DTT, 4% glycerol, room temperature, 30 min; GST-TFs on glutathione beads, 16-mer random dsDNA library, 0.1% formaldehyde crosslink after washing; high values mean tight binding
In one assay the target is T1, FEV (Homo sapiens, UniProt Q99581 1-238).
T1 sequence: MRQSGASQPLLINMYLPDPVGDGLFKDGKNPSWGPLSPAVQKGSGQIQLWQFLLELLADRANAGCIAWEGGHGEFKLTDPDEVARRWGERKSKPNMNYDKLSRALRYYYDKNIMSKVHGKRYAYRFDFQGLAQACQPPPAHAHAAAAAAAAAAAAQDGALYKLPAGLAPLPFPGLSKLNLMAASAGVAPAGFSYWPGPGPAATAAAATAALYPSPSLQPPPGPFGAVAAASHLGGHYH
Particulars: protein: recombinant; tags: N-terminal GST; dsDNA, one strand shown. An outline of the steps: (§1)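 Human transcription factors carrying a GST fusion were produced in yeast, bound to glutathione beads, tagged with DNA barcodes and pooled together with a tag-only sample. Each pool was held with 200 nmole of a random double-stranded 16-mer DNA library in Tris/NaCl/DTT/glycerol buffer for 30 min at room temperature, then washed, crosslinked in 0.1% formaldehyde, proximity-ligated with BsaI/T4 ligase (1 h, 37 °C), PCR-amplified and sequenced on an Illumina NextSeq500. Binding signal is the read frequency of each hexamer for a given factor divided by its frequency in the tag-only sample.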

The next assay deals with ETV5 (Homo sapiens, UniProt P41161 1-510). Particulars: protein: recombinant; tags: N-terminal GST; dsDNA, one strand shown. An outline of the steps: as §1
For the next assay, the target named is HSF1 (Homo sapiens, UniProt Q00613 1-529). To be noted: protein: recombinant; tags: N-terminal GST; chain copies: 3; dsDNA, one strand shown. An outline of the steps: as §1
The next assay deals with T2, SPIC (Homo sapiens, UniProt Q8N5J4 1-248).
T2 sequence: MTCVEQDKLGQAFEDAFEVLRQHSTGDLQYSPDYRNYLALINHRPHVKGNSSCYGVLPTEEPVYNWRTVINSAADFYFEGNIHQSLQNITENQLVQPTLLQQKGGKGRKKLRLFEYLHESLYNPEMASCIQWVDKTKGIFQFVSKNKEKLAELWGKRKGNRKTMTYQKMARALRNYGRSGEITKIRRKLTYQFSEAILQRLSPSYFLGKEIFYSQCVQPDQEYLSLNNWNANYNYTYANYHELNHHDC
Particulars: protein: recombinant; tags: N-terminal GST; dsDNA, one strand shown. The procedure, abridged: as §1

A further assay has as its target ELF4 (Homo sapiens, UniProt Q99607 1-663). To be noted: protein: recombinant; tags: N-terminal GST; dsDNA, one strand shown. The procedure, abridged:
as §1

The next assay concerns the target T3, ELK4 (Homo sapiens, UniProt P28324-2 1-405).
T3 sequence: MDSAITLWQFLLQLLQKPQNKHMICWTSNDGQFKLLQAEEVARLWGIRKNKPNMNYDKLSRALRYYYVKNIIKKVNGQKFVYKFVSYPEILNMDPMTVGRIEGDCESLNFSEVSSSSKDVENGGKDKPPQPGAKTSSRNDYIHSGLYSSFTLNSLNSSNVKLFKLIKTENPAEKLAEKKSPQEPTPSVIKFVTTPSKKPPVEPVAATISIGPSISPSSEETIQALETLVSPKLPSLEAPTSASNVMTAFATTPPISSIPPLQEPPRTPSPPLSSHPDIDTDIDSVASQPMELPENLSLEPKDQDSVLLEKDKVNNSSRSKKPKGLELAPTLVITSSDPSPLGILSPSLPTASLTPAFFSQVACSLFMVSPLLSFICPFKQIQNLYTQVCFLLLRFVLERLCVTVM
Particulars: protein: recombinant; tags: N-terminal GST; dsDNA, one strand shown. An outline of the steps: as §1

In the next assay the target is T4, ETV2 (Homo sapiens, UniProt O00321 1-342).
T4 sequence: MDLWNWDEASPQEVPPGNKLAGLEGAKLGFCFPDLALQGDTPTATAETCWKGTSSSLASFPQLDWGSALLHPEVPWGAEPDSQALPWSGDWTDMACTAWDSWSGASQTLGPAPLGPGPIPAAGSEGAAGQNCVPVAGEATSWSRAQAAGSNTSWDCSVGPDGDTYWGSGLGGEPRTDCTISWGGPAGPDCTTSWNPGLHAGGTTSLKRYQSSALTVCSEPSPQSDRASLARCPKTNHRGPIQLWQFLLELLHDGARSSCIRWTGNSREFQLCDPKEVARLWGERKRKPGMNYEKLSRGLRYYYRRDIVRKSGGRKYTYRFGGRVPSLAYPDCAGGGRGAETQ
To be noted: protein: recombinant; tags: N-terminal GST; dsDNA, one strand shown. An outline of the steps: as §1

For a further assay, the target named is T5, ELF3 (Homo sapiens, UniProt P78545 1-371).
T5 sequence: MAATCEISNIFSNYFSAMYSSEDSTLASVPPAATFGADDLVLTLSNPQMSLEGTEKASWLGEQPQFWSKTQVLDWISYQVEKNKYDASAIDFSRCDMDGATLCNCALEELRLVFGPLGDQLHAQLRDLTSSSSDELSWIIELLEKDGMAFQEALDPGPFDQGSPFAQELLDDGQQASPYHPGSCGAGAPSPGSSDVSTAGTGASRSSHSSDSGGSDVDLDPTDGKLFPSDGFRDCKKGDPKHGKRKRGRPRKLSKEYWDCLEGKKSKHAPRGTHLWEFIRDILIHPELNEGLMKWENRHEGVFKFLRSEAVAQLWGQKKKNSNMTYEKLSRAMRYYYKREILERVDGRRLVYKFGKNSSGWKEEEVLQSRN
Particulars: protein: recombinant; tags: N-terminal GST; dsDNA, one strand shown. An outline of the steps: as §1

For the next assay, the target named is CRX (Homo sapiens, UniProt O43186 1-299). Particulars: protein: recombinant; tags: N-terminal GST; dsDNA, one strand shown. An outline of the steps: as §1
Another assay addresses ETV1 (Homo sapiens, UniProt P50549 1-477). Particulars: protein: recombinant; tags: N-terminal GST; dsDNA, one strand shown. The procedure, abridged:
as §1

The target in a further assay is T6, ERF (Homo sapiens, UniProt P50548 1-548).
T6 sequence: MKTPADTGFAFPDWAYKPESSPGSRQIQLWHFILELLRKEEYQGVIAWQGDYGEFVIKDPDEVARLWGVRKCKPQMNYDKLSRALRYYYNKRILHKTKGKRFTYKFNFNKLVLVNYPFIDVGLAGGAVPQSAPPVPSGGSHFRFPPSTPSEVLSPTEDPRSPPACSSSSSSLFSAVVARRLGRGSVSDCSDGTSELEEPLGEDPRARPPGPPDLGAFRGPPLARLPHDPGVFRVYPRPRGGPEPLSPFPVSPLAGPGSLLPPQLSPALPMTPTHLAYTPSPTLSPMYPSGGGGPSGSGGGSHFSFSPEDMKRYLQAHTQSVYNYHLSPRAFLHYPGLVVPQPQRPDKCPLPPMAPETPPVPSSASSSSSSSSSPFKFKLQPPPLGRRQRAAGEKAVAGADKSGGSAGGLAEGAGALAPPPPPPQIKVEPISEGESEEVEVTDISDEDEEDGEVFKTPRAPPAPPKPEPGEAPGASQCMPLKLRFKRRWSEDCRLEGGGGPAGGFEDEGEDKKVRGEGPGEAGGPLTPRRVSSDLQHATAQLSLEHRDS
Particulars: protein: recombinant; tags: N-terminal GST; dsDNA, one strand shown. The procedure, abridged:
as §1

The next assay has as its target T7, ETV3L (Homo sapiens, UniProt Q6ZN32 1-361).
T7 sequence: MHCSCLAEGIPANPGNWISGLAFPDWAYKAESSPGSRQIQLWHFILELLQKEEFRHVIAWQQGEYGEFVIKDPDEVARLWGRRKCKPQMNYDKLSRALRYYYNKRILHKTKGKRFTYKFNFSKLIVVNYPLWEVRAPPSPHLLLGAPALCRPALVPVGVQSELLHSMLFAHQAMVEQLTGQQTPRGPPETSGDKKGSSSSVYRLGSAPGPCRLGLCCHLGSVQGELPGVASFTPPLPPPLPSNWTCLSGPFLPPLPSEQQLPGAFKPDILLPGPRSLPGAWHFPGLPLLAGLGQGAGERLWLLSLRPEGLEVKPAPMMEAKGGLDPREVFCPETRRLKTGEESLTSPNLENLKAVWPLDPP
To be noted: protein: recombinant; tags: N-terminal GST; dsDNA, one strand shown. The procedure, abridged:
as §1

The next assay deals with T8, ETS2 (Homo sapiens, UniProt P15036 1-469).
T8 sequence: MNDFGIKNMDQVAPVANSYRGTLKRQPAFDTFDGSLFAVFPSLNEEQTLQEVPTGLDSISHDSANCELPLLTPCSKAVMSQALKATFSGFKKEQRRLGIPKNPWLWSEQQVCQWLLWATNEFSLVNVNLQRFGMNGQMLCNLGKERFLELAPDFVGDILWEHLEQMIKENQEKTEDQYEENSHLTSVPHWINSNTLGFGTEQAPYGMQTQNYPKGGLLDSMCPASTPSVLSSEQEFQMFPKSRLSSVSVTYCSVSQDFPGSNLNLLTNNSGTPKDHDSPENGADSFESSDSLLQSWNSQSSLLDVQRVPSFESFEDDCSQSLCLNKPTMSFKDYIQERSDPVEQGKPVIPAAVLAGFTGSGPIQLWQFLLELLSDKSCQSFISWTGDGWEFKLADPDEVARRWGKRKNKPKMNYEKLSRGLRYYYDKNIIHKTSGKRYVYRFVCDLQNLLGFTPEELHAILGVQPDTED
To be noted: protein: recombinant; tags: N-terminal GST; dsDNA, one strand shown. An outline of the steps: as §1

The target of the next assay is T9, SPDEF (Homo sapiens, UniProt O95238 1-335).
T9 sequence: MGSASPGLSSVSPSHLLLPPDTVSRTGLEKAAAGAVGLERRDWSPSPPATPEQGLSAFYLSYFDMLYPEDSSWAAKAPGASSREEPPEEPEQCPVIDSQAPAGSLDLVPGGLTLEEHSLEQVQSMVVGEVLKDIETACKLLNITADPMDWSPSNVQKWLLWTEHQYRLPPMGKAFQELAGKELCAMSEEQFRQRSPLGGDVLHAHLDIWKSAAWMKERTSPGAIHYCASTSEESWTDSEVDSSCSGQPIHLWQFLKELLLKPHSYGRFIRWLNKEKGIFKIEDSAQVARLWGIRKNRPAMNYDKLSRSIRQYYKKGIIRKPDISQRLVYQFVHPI
To be noted: protein: recombinant; tags: N-terminal GST; dsDNA, one strand shown. The procedure, abridged: as §1

Another assay has as its target T10, ETV7 (Homo sapiens, UniProt Q9Y603 1-341).
T10 sequence: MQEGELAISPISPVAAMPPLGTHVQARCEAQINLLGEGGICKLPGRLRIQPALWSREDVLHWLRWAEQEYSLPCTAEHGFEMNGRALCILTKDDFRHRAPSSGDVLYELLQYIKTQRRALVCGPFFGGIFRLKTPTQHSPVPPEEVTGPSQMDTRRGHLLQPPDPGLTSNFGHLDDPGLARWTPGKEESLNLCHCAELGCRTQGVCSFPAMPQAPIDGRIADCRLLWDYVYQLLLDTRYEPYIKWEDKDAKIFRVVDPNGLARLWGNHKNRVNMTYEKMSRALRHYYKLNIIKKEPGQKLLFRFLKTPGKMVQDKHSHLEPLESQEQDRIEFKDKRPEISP
To be noted: protein: recombinant; tags: N-terminal GST; dsDNA, one strand shown. The procedure, abridged:
as §1

Another assay deals with T11, ELF5 (Homo sapiens, UniProt Q9UKW6-2 1-255).
T11 sequence: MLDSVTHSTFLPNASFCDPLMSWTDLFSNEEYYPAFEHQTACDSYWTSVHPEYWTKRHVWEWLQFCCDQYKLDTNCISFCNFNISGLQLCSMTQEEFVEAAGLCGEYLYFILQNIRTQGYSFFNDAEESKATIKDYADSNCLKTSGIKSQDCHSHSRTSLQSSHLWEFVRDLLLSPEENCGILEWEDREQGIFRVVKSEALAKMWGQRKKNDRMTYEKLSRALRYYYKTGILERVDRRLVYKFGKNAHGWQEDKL
Particulars: protein: recombinant; tags: N-terminal GST; dsDNA, one strand shown. An outline of the steps: as §1

The target in a further assay is T12, ETV3 (Homo sapiens, UniProt P41162-2 1-143).
T12 sequence: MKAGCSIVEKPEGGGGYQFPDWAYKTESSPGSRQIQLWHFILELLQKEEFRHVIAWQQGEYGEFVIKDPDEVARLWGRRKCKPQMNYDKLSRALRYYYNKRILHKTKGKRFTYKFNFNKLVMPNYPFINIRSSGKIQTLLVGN
To be noted: protein: recombinant; tags: N-terminal GST; dsDNA, one strand shown. The procedure, abridged: as §1

A further assay has as its target ETV6 (Homo sapiens, UniProt P41212 1-452). To be noted: protein: recombinant; tags: N-terminal GST; dsDNA, one strand shown. An outline of the steps: as §1

Chain of ETV6 (P41212 whole entry): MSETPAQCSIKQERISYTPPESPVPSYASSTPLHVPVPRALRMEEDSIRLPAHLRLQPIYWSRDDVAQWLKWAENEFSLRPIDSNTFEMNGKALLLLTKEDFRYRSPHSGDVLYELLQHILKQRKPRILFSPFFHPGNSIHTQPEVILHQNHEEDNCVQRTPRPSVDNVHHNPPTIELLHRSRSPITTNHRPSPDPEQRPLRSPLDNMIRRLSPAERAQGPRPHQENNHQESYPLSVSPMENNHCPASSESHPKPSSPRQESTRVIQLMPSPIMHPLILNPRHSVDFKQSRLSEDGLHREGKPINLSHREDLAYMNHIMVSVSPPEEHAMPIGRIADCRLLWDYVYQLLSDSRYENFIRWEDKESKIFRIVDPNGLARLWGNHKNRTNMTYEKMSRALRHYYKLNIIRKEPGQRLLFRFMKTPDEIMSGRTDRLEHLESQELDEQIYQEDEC
Chain of CRX (O43186 whole entry): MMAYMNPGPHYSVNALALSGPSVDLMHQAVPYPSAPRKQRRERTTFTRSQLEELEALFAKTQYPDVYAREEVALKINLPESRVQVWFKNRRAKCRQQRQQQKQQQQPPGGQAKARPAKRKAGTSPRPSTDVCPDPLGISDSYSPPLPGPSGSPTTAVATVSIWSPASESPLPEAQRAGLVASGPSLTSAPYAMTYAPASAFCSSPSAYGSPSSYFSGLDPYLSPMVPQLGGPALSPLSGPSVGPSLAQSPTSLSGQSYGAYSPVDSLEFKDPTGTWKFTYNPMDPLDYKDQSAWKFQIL
Chain of ETV1 (P50549 whole entry): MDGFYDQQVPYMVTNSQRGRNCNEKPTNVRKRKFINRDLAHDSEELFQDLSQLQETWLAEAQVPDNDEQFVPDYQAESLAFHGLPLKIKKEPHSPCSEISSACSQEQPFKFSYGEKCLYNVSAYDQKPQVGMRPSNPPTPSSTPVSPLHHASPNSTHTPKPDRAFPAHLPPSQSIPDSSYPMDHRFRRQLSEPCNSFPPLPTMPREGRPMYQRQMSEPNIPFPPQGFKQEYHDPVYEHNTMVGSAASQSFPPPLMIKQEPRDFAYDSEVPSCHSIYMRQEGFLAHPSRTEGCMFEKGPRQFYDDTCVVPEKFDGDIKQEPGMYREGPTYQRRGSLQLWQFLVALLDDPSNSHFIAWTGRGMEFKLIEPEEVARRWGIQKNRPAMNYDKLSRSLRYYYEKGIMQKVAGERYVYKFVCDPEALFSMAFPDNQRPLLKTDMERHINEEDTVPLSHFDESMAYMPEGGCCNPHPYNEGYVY
Chain of ELF4 (Q99607 whole entry): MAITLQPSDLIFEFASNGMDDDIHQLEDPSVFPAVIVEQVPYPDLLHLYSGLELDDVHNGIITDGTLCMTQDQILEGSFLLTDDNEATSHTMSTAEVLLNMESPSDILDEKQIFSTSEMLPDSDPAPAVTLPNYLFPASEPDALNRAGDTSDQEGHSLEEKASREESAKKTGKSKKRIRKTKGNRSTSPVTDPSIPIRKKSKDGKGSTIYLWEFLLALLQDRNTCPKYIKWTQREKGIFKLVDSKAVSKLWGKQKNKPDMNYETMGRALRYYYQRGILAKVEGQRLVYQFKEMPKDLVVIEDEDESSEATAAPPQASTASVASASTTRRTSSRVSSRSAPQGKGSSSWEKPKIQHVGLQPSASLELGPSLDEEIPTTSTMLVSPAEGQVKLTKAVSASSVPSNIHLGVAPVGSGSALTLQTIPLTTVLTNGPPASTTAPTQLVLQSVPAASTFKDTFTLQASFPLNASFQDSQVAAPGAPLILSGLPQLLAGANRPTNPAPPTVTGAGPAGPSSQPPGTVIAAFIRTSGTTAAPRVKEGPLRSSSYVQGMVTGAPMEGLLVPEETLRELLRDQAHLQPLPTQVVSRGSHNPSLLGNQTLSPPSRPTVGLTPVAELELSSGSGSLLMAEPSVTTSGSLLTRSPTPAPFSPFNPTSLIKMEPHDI
Chain of ETV5 (P41161 whole entry): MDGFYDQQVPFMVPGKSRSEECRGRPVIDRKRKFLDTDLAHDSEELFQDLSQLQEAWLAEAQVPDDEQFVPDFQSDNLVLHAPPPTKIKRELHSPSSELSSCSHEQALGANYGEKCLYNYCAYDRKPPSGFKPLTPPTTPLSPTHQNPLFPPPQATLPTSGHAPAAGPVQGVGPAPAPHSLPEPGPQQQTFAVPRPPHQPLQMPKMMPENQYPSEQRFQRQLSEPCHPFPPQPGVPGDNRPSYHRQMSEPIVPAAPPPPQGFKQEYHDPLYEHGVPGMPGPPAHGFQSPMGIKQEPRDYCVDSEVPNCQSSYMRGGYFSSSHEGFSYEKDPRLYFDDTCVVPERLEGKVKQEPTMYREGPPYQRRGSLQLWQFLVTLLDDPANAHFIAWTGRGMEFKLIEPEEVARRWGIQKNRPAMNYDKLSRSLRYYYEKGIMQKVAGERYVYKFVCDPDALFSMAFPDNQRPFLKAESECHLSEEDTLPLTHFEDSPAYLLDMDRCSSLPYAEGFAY
Chain of HSF1 (Q00613 whole entry): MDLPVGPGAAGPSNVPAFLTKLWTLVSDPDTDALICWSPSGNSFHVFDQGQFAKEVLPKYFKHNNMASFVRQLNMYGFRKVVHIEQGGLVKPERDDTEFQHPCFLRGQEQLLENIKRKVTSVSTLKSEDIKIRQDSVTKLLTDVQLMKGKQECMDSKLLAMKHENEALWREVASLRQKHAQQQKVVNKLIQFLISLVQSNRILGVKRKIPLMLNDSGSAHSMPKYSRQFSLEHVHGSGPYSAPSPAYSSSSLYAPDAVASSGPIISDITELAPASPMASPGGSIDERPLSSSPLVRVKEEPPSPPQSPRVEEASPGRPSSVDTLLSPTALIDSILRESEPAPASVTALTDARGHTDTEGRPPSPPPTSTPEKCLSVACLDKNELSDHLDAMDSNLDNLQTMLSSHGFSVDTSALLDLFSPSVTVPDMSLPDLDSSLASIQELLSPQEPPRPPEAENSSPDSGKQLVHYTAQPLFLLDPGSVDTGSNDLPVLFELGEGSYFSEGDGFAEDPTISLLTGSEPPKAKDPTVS

For TGCTAT, the binding signal is 1.39 fold enrichment (6-mer frequency, TF over GST control) with FEV; 1.43 fold enrichment (6-mer frequency, TF over GST control) with ETV5; 1.22 fold enrichment (6-mer frequency, TF over GST control) with HSF1; 1.37 fold enrichment (6-mer frequency, TF over GST control) in the assay with SPIC; 1.37 fold enrichment (6-mer frequency, TF over GST control) with ELF4; 1.57 fold enrichment (6-mer frequency, TF over GST control) in the assay with ELK4. Moreover, the binding signal was 1.71 fold enrichment (6-mer frequency, TF over GST control) with ETV2; 1.6 fold enrichment (6-mer frequency, TF over GST control) with ELF3; 1.3 fold enrichment (6-mer frequency, TF over GST control) with CRX; 1.31 fold enrichment (6-mer frequency, TF over GST control) in the assay with ETV1; 1.33 fold enrichment (6-mer frequency, TF over GST control) with ERF; 1.4 fold enrichment (6-mer frequency, TF over GST control) in the assay with ETV3L. Further, the binding signal was 1.52 fold enrichment (6-mer frequency, TF over GST control) with ETS2; 1.48 fold enrichment (6-mer frequency, TF over GST control) in the assay with SPDEF; 1.43 fold enrichment (6-mer frequency, TF over GST control) in the assay with ETV7; 1.33 fold enrichment (6-mer frequency, TF over GST control) in the assay with ELF5; 1.45 fold enrichment (6-mer frequency, TF over GST control) in the assay with ETV3; 1.38 fold enrichment (6-mer frequency, TF over GST control) with ETV6.
